Assay results from PubChem BioAssay AID743279 (National Center for Advancing Translational Sciences (NCATS), 2014).
Screen size: about 360,000 compounds; about 17,000 (4.7%) were called active. Roughly 5% stayed inconclusive and do not appear here. Rule as the data show it: active = activity change below about -50%; inconclusive = mostly about -30% to -49%; inactive = weaker than that. The list comes from a sample in which actives are over-represented; it also holds similar structures and randomly drawn compounds.

Assay: qHTS for Inhibitors of Inflammasome Signaling: IL-1-beta AlphaLISA Primary Screen
Settings: THP-1 LPS/ATP IL-1B secretion, 16 h; at 57.5 µM, stronger effect = lower value
Outline: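 Secreted IL-1B measured by AlphaLISA bead assay after 16 h compound exposure of THP-1 cells; compounds (final up to 57.5 uM) added 1 h before LPS (250 ng/mL) and ATP (1.25 mM) stimulation; lower signal means less secretion.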
% is scaled to controls: 0 for no effect and ±100 for the full control effect.

Activity change, active:
COc1cc(/C=C2/C(=O)ON=C2C)ccc1OCc1ccccc1F -99.7%
Cc1ccc(N=C2NC(=O)/C(=C/C=C/c3ccco3)S2)cc1C -91.3%
CCOCCCN(C)C1CCN(C(=O)c2oc3ccccc3c2NC(=O)COc2cccc(C)c2)CC1 -84%
Cc1[nH]c2ccccc2c1/C=C(/C#N)C(=O)NC(C)C -99.8%
COc1ccc(/C=C/C(=O)c2ccc(NS(=O)(=O)c3ccc(C)cc3)cc2)cc1O -103%
O=C(CCCN1C(=O)/C(=C/c2cccs2)SC1=S)Nc1ccc(O)cc1 -71.2%
N#C/C(=C/c1cccc([N+](=O)[O-])c1)c1nnc2n1CCCCC2 -112%
Cc1ccc(N2NC(=O)/C(=C/C=C/c3ccco3)C2=O)cc1C -62.6%
C[C@@H]1CCCCO[C@H](CN(C)Cc2ccccc2)[C@@H](C)CN([C@H](C)CO)C(=O)c2cc(NS(=O)(=O)c3ccc(Cl)cc3)ccc2O1 -50.8%
CC1CC(C)CN(CCOc2cccc3ccccc23)C1 (centres undefined) -68.4%
COCCNC(=O)/C(C#N)=C/c1nc(N(C)C)n(-c2ccc(F)cc2)c1Cl -69.9%
O=C(/C=C/c1ccc(Cl)cc1)N1CCN(c2ccccc2[N+](=O)[O-])CC1 -78.3%
Cc1nn(-c2ccccc2)c(Cl)c1/C=C/C(=O)c1ccc(O)cc1 -94.5%
COc1ccc(OC)c(NC(=O)C2(C)CCN2C(=O)Cc2ccccc2)c1 (centres undefined) -87.1%
CCOC(=O)CCc1c(C)c(C#N)c2[nH]c3ccccc3n2c1=O -90.1%
Cc1cccc(C)c1NC(=O)C(Cl)C(=O)c1ccccc1 (centres undefined) -95.8%
O=C1C=CC(=O)N1c1ccc(N2CCCCC2)cc1 -102%
CCc1nc2ccc(C(=O)NCc3ccc(OC)cc3)cn2c1N(CC)Cc1cccc(Br)c1 -70.8%

Activity change, inactive:
COc1ccc(-n2cnnc2SCC(=O)Nc2cccc(S(N)(=O)=O)c2)cc1 23.2%
CCC(C)NCCOCCOc1ccc(Br)cc1C (centres undefined) -17.9%
CC(=O)Nc1ccc(-c2cn3cccnc3n2)cc1 -2.21%
O=S1(=O)CC(N2CCN(CCO)CC2)CN1Cc1cn(Cc2cccc(Cl)c2)nn1 (centres undefined) 13.7%
COc1ccccc1NC(=O)Nc1nc(CC(=O)Nc2ccccc2F)cs1 -1.21%
CCOC(=O)C1=C(C)N=c2s/c(=C\C(=O)OC)c(=O)n2C1c1ccc(OC)cc1 (centres undefined) 10.3%
Cc1ccc(NC(=O)C(C)OC(=O)C2CC3CCCC(C2)C3=O)cc1S(=O)(=O)N1CCOCC1 (centres undefined) 21%
C=CCc1ccccc1OCC(O)CN1CCN(CCO)CC1 (centres undefined) 9.73%
CC1(C)COC(c2cccn2Cc2ccccc2Cl)=N1 1.85%
CCOC1=C2CN(S(=O)(=O)c3ccc(C)cc3)[C@H](c3cccs3)C[C@H]2[C@H]2C(=O)N(c3ccccc3)C(=O)[C@H]2C1 91.6%
CC(=O)NC(C)c1nc2ccccc2n1Cc1ccccc1F (centres undefined) 21.9%
C[C@H]1CN([C@@H](C)CO)C(=O)CCCn2nncc2CO[C@@H]1CN(C)Cc1ccc(Oc2ccccc2)cc1 8.16%
Cc1cccc(C)c1Cn1c(C)c(C(=O)NCc2cccc(Cl)c2)sc1=O -13.4%
c1ccc2c(CCN3CCNC[C@H]3Cc3cccc4ccccc34)cccc2c1 -12.9%
COc1cccc(CNC(=O)COC(=O)CN2C(=O)NC3(CCCCC3C)C2=O)c1 (centres undefined) 8.38%
COc1ccccc1CN1CCN(C(c2ccccc2)c2ccccc2)CC1 -16.2%
CN(C)c1ccc(/C=N/Nc2cc(N3CCOCC3)nc(N3CCOCC3)n2)cc1 -1.5%
Cn1c(=O)c2c(nc(OCc3cccnc3)n2Cc2ccccc2)n(C)c1=O -9.43%
CS(=O)(=O)N(CC(=O)N1CCN(Cc2ccccc2)CC1)c1ccc2c(c1)OCCO2 -2.68%
Cc1cc(Cl)ccc1N1C(=O)CC(SCCC(=O)O)C1=O (centres undefined) 9.22%
CCC(C(=O)NCc1ccccc1)n1c(Cc2cc(F)cc(F)c2)nc2ccccc21 (centres undefined) -4.41%
O=C(CCc1ccc(O)cc1)NN=Cc1cc(Br)ccc1O 137%
COc1cccc(OC)c1C(=O)N1CCN(Cc2ccccc2F)CC1 -14.9%
Cc1ccc(S(=O)(=O)N2[C@@H](Cc3ccccc3)CO[C@H]2CC(=O)OCc2ccccc2)cc1 -0.839%
Cc1cccc(OCC(=O)Nc2ccc(NC(=O)c3ccco3)c(C)c2)c1 -0.614%
O=C(COc1ccccc1F)Nc1nc(-c2ccccn2)cs1 33.3%
C=CCNc1scc(-c2ccccc2)[n+]1CC=C -19.1%
Cc1cccc(C)c1NC(=O)C(c1cccc(F)c1)N1CCN(C)CC1 (centres undefined) -18.5%
Cc1cccc(NC(=S)NCc2ccc3[nH]c4c(c3c2)CCCC4)c1 -10.4%
Cc1ccn(-c2cccc(-n3ccc(C)n3)n2)n1 25.2%
Cc1ccc(S(=O)(=O)N2CCN(C(=O)c3ccc(-n4cncn4)c([N+](=O)[O-])c3)CC2)cc1 -5.16%
N=c1oc2ccccc2cc1C(=O)NCc1ccccc1 -22.4%
O=C(Nc1cccc(F)c1)N1C2CCC1CC(O)(c1cccnc1)C2 (centres undefined) 31.6%
O=Cc1cn(CCOc2ccc(F)cc2)c2ccccc12 -5.47%
Cc1cccc(S(=O)(=O)N(C)C[C@@H]2OCc3cnnn3CCCC(=O)N([C@H](C)CO)C[C@@H]2C)c1 -0.819%
CCN(CC)C(=O)[C@H]1CC(CC(=O)NCc2ccco2)C(=O)N2CCc3c([nH]c4ccccc34)[C@]12C (some centres undefined) 7.15%
O=C(CCN1C(=O)c2ccccc2C1=O)NCCN1CCOCC1 -5.01%
COc1cc2[nH]c(=O)n(Cc3ccc(C(=O)NC4CCN(Cc5ccccc5)CC4)cc3)c(=O)c2cc1OC 2%
COc1cc(C(=S)N2CCOCC2)cc(OC)c1OC(=O)c1cc([N+](=O)[O-])cc([N+](=O)[O-])c1 22%
COc1ccc(OCC(O)CNCCNc2nccc(C(F)(F)F)n2)cc1 (centres undefined) -18.5%
C=CCn1c2c(c3ccccc31)CCC2 0%
CN(CC(=O)NC1CCCCC1)S(=O)(=O)c1ccc(Br)s1 2.52%
CC(C)(C)c1ccc(Cn2nnc3c(=O)[nH]c(C4CCCN(C(=O)c5ccco5)C4)nc32)cc1 (centres undefined) -12.5%
Cc1ccc(-c2nn(-c3ccccc3)cc2C(=O)NCCCN2CCCC2=O)cc1 0%
Cn1c(CNC(=O)c2ccco2)nnc1SCC(=O)N1CCN(c2ccccc2)CC1 52%
Nc1cc(C(=O)N2CCN(c3ccccc3Cl)CC2)ccc1N1CC2CC(C1)c1cccc(=O)n1C2 (centres undefined) 14.2%
O=C(CSc1nc2nccnc2c(=O)n1Cc1cccs1)Nc1ccccc1F 2.93%
CCC(C)(C)n1nnnc1C(c1ccc(OC)c(OC)c1)N1CCN(C(=O)c2ccco2)CC1 (centres undefined) 1.37%
CCOC(=O)Nc1ccc2c(c1)N(C(=O)CCN1CCN(CCO)CC1)c1ccccc1CC2 -7.2%
O=c1c2ccccc2oc2nc(C3CCCCC3)n(Cc3ccco3)c(=O)c12 -16.6%
O=C(CCNC(=O)c1ccc(Cl)cc1)NC1CCCc2ccccc21 (centres undefined) 1.14%
CCOC1=C2[C@H]([C@H]3C(=O)N(c4ccccc4)C(=O)[C@H]3C1)[C@@H](c1ccccc1)N(S(=O)(=O)c1ccc(C)cc1)[C@H]2c1ccccc1 21.6%
Cc1cccc[n+]1CC(=O)c1ccccc1 22.7%
CC(Oc1ccc(F)cc1)C(=O)Nc1cc(S(=O)(=O)N2CCOCC2)ccc1N1CCN(C)CC1 (centres undefined) -9.51%
COc1ccc(C(C)(O)c2nc(-c3cc(F)cc(F)c3)cs2)cc1 (centres undefined) 42.9%
CCc1ccccc1NC(=O)[C@@H]1CCC(=O)N1C1OC(=O)c2c1ccc(OC)c2OC (some centres undefined) -9.95%
CNC(=O)c1ccsc1NC(=O)c1ccc(S(=O)(=O)N2CCc3ccccc32)cc1 -11.5%
CC1=C(C(=O)N2CCOCC2)CC(CC(=O)NCc2cccs2)C(=O)N1CCCN1CCCC1=O (centres undefined) 2.1%
O=C1OCCN1C(=O)[C@H]1[C@H](c2ccc(Cl)cc2)C(c2cccc(Cl)c2)=NN1c1ccc(Br)cc1 -23.1%
CCN(C(=O)c1ccc(Br)cc1)c1ccccc1 -9.85%
Cn1c(=O)c2c(ncn2CCc2ccccc2)n(C)c1=O 26.6%
O=C(NCC(=O)N1CCN(c2ccccc2F)CC1)c1cccs1 16.6%
O=C(Nc1cc2c3c(c1)CC(=O)N3CCC2)c1ccccc1F 4.9%
CCN(CC)CCCNC(=O)c1cc(-c2cccc(Cl)c2)on1 -5.59%
COC(=O)c1cc2c(N)c(C(=O)c3ccc(Cl)cc3)sc2nc1C(OC)OC -7.51%
CC1CN(C(=O)CCC(=O)NC2CCN(Cc3ccccc3)CC2)c2ccccc2O1 (centres undefined) -3.91%
Nc1ccc(C(=O)Nc2ccccc2N)cc1 -21%
CC(C)Cc1nnc(NC(=O)CCc2ccccc2)s1 8.78%
CC(=O)OCC1(O)CC23CCC4c5ccoc5CCC4(C)C2CCC1C3 (centres undefined) -29.5%
Cc1cccc(NC(=S)N2CCC(C(=O)c3ccc(F)cc3)CC2)c1 -26.4%
Clc1ccc(-n2nnnc2-c2cnc(-c3ccccn3)nc2-c2cccs2)cc1 -21.9%
